Assay results as given in PubChem BioAssay (NCATS).
Records with an inconclusive call do not appear. Entries that show only a call come without a potency. Values without a mark were called inactive. Active and inactive are the calls of the source. Calls follow the shape of the dose curve; as a rule, active = well fitted cell-killing curve with a large enough effect; inconclusive = small, poorly fitted or top-dose-only effect; inactive = no such curve, though single readings can be large or run the other way. Where a SMILES comes first, the peptide text is derived from it.

assay: qHTS of pediatric cancer cell lines to identify multiple opportunities for drug repurposing: Primary screen for SK-N-MC cells (AID 1347093); conditions: SK-N-MC viability, CellTiter-Glo luminescence, 48 h; series mostly up to 46 µM
Text: Drug repurposing or repositioning has been offered as a strategy for drug development in oncology programs. This approach has special potential for childhood cancers and other rare or orphan diseases, where the expected return on new drug development has been a disincentive to pharmaceuticals.
In this project we exploit the poly-pharmacology of drugs to discover new indications via phenotypic screening of a panel of 19 well-characterized cell lines derived from solid tumors seen in children and adolescents. The goal is to identify approved drugs with previously unrecognized anticancer properties that has the potential to reveal new mechanisms and biological processes involved in carcinogenesis or drug resistance. We employed a titration-based paradigm (quantitative high-throughput screening or qHTS), where all compounds were tested at multiple concentrations for their effect on cell viability. Concentration-response curves (CRCs) were derived directly from the primary screen, and both potency and efficacy values were used to identify compounds with robust bioactivity profiles. We screened the NIH Chemical Genomics Center (NCGC) Pharmaceutical Collection (NPC) and Mechanism Interrogation Plate (MIPE) small molecule collections of approved and investigational compounds against these cell lines; and measured metabolically active cells after 48 hours of compound treatment as a proxy for cell viability.
Assay Submitter: Nathalia J. Martinez, National Center for Advancing Translational Sciences, National Institutes of Health, Rockville, MD, USA; email: natalia.martinez@nih.gov
[1] Shen, M et al. Quantitative high-throughput phenotypic screening of pediatric cancer cell lines identifies multiple opportunities for drug repurposing. Oncotarget 2017 Dec 19;9(4):4758-4772. PMID 29435139.
The cells were obtained from University of North Carolina (UNC), Pediatric Preclinical Testing Program (PPT), and Coriell Institute (CI).
qHTS cell viability assay:
Cells were assayed in growth media at a density of 500-1,000 cells/well. Five microliters of cells were dispensed into 1,536-well, white, solid-bottom, TC-treated plates (Greiner Bio One) using a multidrop dispenser and incubated at 37 degrees C, 5% CO2, under a humidified atmosphere for 5 hours. Twenty-three nanoliters of compounds and controls (neutral control DMSO or positive control bortezomib at final concentration of 2.3 µM) were subsequently transferred by Kalypsys pintool. For primary screens, the MIPE collection was tested at 11-point dilutions (final concentrations range from 0.78 nM to 46 µM) and the NPC collection at 8-point dilutions (final concentrations range from 0.59nM to 46 µM). Compounds tested in follow-up screens were assayed at 11-point dilutions. Cells were incubated for 48 hours, followed by addition of 3 uL of CellTiter-Glo (Promega). After a 15 min incubation at room temperature, samples were analyzed for luminescence intensity using a ViewLux High-throughput CCD imager equipped with clear filters.
Potency is read from the fitted curve at half-maximal effect.

| Compound | Potency | activity change, negative = cytotoxic |
| --- | --- | --- |
| O=C(O)C(=O)Nc1cccc(-c2nn[nH]n2)c1 | inactive | – |
| CC(=O)c1ccc(O)c(C(N)=O)c1 | inactive | – |
| CC(=O)N1CCN(c2ccc(O)cc2)CC1 | inactive | – |
| C/C(=N/NC(=O)c1ccncc1)C(=O)O | inactive | – |
| CO[C@@]1(NC(=O)CSC[C@@H](N)C(=O)O)C(=O)N2C(C(=O)O)=C(CSc3nnnn3C)CS[C@@H]21 | inactive | – |
| N#Cc1cc(NC(=O)C(=O)O)c(Cl)c(NC(=O)C(=O)O)c1 | inactive | – |
| CC(=O)N[C@@H](CO)C(=O)N[C@@H](CC(=O)O)C(=O)N[C@@H](CCCCN)C(=O)N1CCC[C@H]1C(=O)O (Ac-SDKP-OH) | inactive | – |
| N#CC1(c2ccc(F)cc2)CCC(=O)CC1 | inactive | – |
| CCn1ccc(NS(=O)(=O)c2ccc(N)cc2)nc1=O | inactive | – |
| COc1ccc2c(c1)c(CC(=O)OC/C=C(\C)CC/C=C(\C)CCC=C(C)C)c(C)n2C(=O)c1ccc(Cl)cc1 | inactive | – |
| Cc1ccc(C(C)OC(=O)C2(C)CCC(C(=O)O)C2(C)C)cc1 (stereo not given) | inactive | – |
| CCCCCCCCCCCCCCCCCCN(C)C | inactive | – |
| C[C@@H]1C[C@H]2[C@@H]3CCC4=CC(=O)C=C[C@]4(C)[C@@]3(F)[C@@H](O)C[C@]2(C)[C@@]1(O)C(=O)COC(=O)c1ccncc1 | inactive | – |
| OC1(c2ccc(Cl)c(C(F)(F)F)c2)CCN(CCCC(c2ccc(F)cc2)c2ccc(F)cc2)CC1 | 6.68 µM (active) | – |
| CCC1(c2cnc[nH]2)Cc2ccccc2C1 | inactive | – |
| Cc1nc([N+](=O)[O-])cn1-c1ccc([N+](=O)[O-])cc1 | inactive | – |
| CCC(=O)O[C@]1(C(=O)COC)[C@@H](C)C[C@H]2[C@@H]3CCC4=CC(=O)C=C[C@]4(C)C3(F)[C@@H](O)C[C@@]21C (stereo not given in full) | inactive | – |
| CC1CN(c2cc3c(cc2F)c(=O)c(C(=O)O)cn3-c2ccc(F)cc2F)CCN1 (stereo not given) | – | 32.9% [at 4.84 µM] |
| COc1ccc(-n2nc(CCC(=O)N(C)O)cc2-c2ccc(Cl)cc2)cc1 | 23.7 µM (active) | – |
| COC(=O)c1cc(S(N)(=O)=O)ccc1OC | inactive | – |

| Compound | Potency | activity change, negative = cytotoxic |
| --- | --- | --- |
| Cc1ccc(/C=N/n2c(-c3ccccc3)csc2=S)cc1 | inactive | – |
| NCC[C@H](O)C(=O)N[C@@H]1C[C@H](N)[C@@H](O[C@H]2O[C@H](CN)[C@@H](O)[C@H](O)[C@@H]2O)[C@H](O)[C@@H]1O[C@H]1O[C@H](CO)[C@@H](O)[C@H](N)[C@@H]1O | – | -10.7% [at 0.597 µM] |
| O=c1[nH]c2ccccc2c(=O)n1CCCl | inactive | – |
| CO[C@@H]1[C@@H](O[C@@H]2O[C@H](C)[C@@H](O[C@H]3C[C@@](C)(O)[C@@H](O)[C@H](C)O3)[C@H](N(C)C)[C@H]2O)[C@@H](CC=O)C[C@@H](C)[C@@H](O[C@@H]2CC[C@H](N(C)C)[C@@H](C)O2)/C=C/C=C/C[C@@H](C)OC(=O)C[C@H]1OC(C)=O | inactive | – |
| CC(C)(C)C1CCC(CC2=C(O)c3ccccc3C(=O)C2=O)CC1 (stereo not given) | 5.31 µM (active) | – |
| CO[C@@H]1[C@@H](OC)[C@H](C)[C@@](O)(CC(=O)O)O[C@H]1[C@H](C)[C@H]1O[C@@]2(CC[C@@](C)([C@H]3CC[C@@](C)([C@@H]4O[C@@H]([C@H]5O[C@](C)(O)[C@H](C)C[C@@H]5C)C[C@@H]4OC4C[C@H](OC)[C@@H](OC)[C@H](C)O4)O3)O2)C[C@H](O)[C@H]1C (stereo not given in full) | 0.188 µM (active) | – |
| CCC(=O)O[C@H]1[C@H](O[C@@H]2[C@@H](C)[C@H](O[C@H]3C[C@@](C)(OC)[C@@H](O)[C@H](C)O3)[C@@H](C)C(=O)O[C@H](CC)[C@@](C)(O)[C@H](O)[C@@H](C)C(=O)[C@H](C)C[C@@]2(C)O)O[C@H](C)C[C@@H]1N(C)C | inactive | – |
| O=C(O)c1cn(C2CC2)c2cc(Cl)c(F)cc2c1=O | inactive | – |
| Cc1c(F)cc2c(=O)c(C(=O)O)cn3c2c1CCC3C (stereo not given) | inactive | – |
| C=CCOc1cc(Cl)ccc1C(=O)NCCN(CC)CC | inactive | – |
| Cc1cccc(OCC(O)CNC(C)(C)C)c1C (stereo not given) | inactive | – |
| C1N2CN3CN1CN(C2)C3 | inactive | – |
| COc1c(N2C[C@@H]3CCCN[C@@H]3C2)c(F)cc2c(=O)c(C(=O)O)cn(C3CC3)c12 | inactive | – |
| CN1Cc2cc(C(=O)N3CCC(C4CCNCC4)CC3)ccc2N[C@@H](CC(=O)O)C1=O | inactive | – |
| O=C(c1ccccc1)c1ccccc1 | inactive | – |
| CCCCCCCC(=O)[O-].CCCCCCCC(=O)[O-].[Zn+2] | inactive | – |
| CCS(=O)(=O)c1ccc(OC)c(C(=O)OC)c1 | inactive | – |
| C[N+]1(C)CCC(OC(=O)C(O)(c2ccccc2)C2CCCC2)C1 (stereo not given) | inactive | – |
| CC(=O)O[C@H]1CC[C@@]2(C)C(=CC[C@@H]3[C@@H]2CC[C@]2(C)C(C(C)=O)=CC[C@@H]32)C1 | inactive | – |
| CC(=O)N[C@@H](CCC(N)=O)C(=O)O | inactive | – |
